TDP1 cell noCPT: qHTS for Inhibitors of human tyrosyl-DNA phosphodiesterase 1 (TDP1): qHTS in cells in absence of CPT; actives 15% (n = 420,000); DT40 Tdp1-/- hTDP1 cells, no CPT, ATP luminescence, 48 h; Potency, µM (highest dose often 46.2 µM), for inactives: at the highest dose activity change, negative = growth inhibition, most hits filed as inhibitors; also: % is scaled to controls: 0 for no effect and ±100 for the full control effect; nearly all actives have a fitted effect of over 55% in size
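Chicken DT40 Tdp1-/- cells complemented with human TDP1, screened without camptothecin (DMSO vehicle only), 400 cells/well. Compounds pin-transferred, cells incubated at 37 °C for at least 48 hr. Growth read as ATP-dependent luminescence (CellTiter-Glo, 30 min at RT).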
HT1080 IDH1KD tx: toxicity to HT-1080 IDH1 knockdown cells (counter line); Potency, µM (top dose mostly 46.1 µM), for inactives: at the top dose activity, negative = toxicity, hits mostly cytotoxic; HT-1080 IDH1 knockdown viability, ATP luminescence, 48 h; actives 2% (n = 360,000);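 also: 0% = DMSO wells and -100% = cell-free medium wells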
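Assay cells: HT-1080 with IDH1 knockdown, 750 per well, RPMI/5% FBS. Exposure: 48 h at 37 °C following 2 h pre-incubation. Read: CellTiter-Glo luminescence; fitted concentration-response, curve class assigned.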
HepG2 viability: HepG2 cytotoxicity, counter-screen for TGF-b inhibitors. HepG2 CAGA-GFP viability, ATP luminescence, 18 h. Potency, µM (top dose mostly 46.1 µM), for inactives: at the highest dose activity change, negative = cytotoxicity, hits mostly cytotoxic. actives 0.76% (n = 410,000). AID 588856
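CellTiter-Glo luminescence gave cytotoxicity after 18 hours at 37 degrees C. The cells were HepG2 CAGA-GFP in 1% FBS DMEM, stimulated with 500 pg/mL TGF-beta after compound addition. %Activity was normalised to no-cell wells (complete cell-killing) and DMSO (no toxicity), and curves were fitted and classified.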
HT1080NT lethal: kills 2HG-producing HT-1080-NT fibrosarcoma cells; AID 686970; HT-1080-NT fibrosarcoma viability, CellTiter-Glo ATP luminescence, 48 h; Potency, µM (doses to about 46.1 µM), for the others: top-dose activity, negative = less viability, usual class: cytotoxic; actives 1.6% (n = 360,000);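 also: NT is the 2HG producing partner of a matched IDH1 knockdown line; 0% = DMSO-treated cells and -100% = media-only wells without cells; nearly all actives have a fitted effect of over 55% in size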
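Read-out is CellTiter-Glo luminescence after 10 minutes at room temperature, following 48 hours' compound treatment of HT-1080-NT cells (750 cells/well, RPMI, 5% FBS, 37 degrees C).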
TGFb inhibitor: blocks TGF-b signaling; HepG2 CAGA-GFP TGF-b/SMAD3 reporter, GFP fluorescence, 18 h; TGF-beta stimulated, 500 pg/mL final; Potency, µM (series often up to 46.1 µM), inactives show top-dose activity, negative = inhibition, actives largely listed as inhibitors; actives 1.2% (n = 410,000); also: % is scaled to controls: 0 for no effect and ±100 for the full control effect; nearly all actives have a fitted effect of over 65% in size
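TGF-beta reporter screen: HEPG2 CAGA-GFP, 1% FBS, 500 pg/mL TGF-beta final, 18 h; per-cell GFP summed per well; curves fitted and categorized by class.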
DT40 TDP1 CPT: growth inhibition of DT40 Tdp1-/-;hTDP1 cells with camptothecin (screen for TDP1 inhibitors). chicken DT40 Tdp1-/-;hTDP1 cells + 20 nM CPT, ATP luminescence, 48 h. Potency, µM (top dose mostly 46.2 µM), for the others: at the top dose activity change, negative = growth inhibition, most hits filed as inhibitors. actives 12% (n = 420,000). AID 686979; also: % is scaled to controls: 0 for no effect and ±100 for the full control effect; nearly all actives have a fitted effect of over 55% in size
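Chicken DT40 Tdp1-/- cells stably complemented with human TDP1 were seeded at 400 cells/well in medium containing 20 nM camptothecin, exposed to pin-transferred compounds, and grown at 37 °C for at least 48 hr. Viability was read as ATP luminescence.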
* hit, by the source's call; u = inconclusive; x = no result given; [ ] = dose if it differs, or a comment. Compounds with a hit are over-represented: about 17% of the library has one in this group of screens. Calls follow the shape of the dose curve; as a rule, active = well fitted curve in the direction sought with a large enough effect; inconclusive = small, poorly fitted or top-dose-only effect, or another doubt; inactive = no such curve, though single readings can be large; an effect the other way counts as inactive or inconclusive. Potency is read from the fitted curve at half-maximal effect.

SMILES	TDP1 cell noCPT	HT1080 IDH1KD tx	HepG2 viability	HT1080NT lethal	TGFb inhibitor	DT40 TDP1 CPT
CCOC(=O)C(=CNNc1c(C)csc1C(=O)OC)C(=O)OCC	14.6µM*	-2.1%	2.5%	-1.1%	u	u
COC(=O)c1cc(-c2c(C)oc3cc(OC(C)C)ccc3c2=O)c(C)o1	14.6µM*	0.0%	-19.9%	5.9%	-25.9%	14.6µM*
O=C(CCn1c(=O)c2cccn2c2cccnc21)NCc1ccccc1Br	-17.2%	x	-16.6%	x	-12.4%	5.1%
Cc1cc2nc(/N=C(\N)NC(=O)C(C)C)nc(C)c2cc1C	u	-15.4%	0.5%	-25.2%	-23.5%	u
CCOc1ccc(C(=S)N2CCN(C)CC2)cc1	-0.5%	25.0%	9.7%	10.5%	-9.9%	5.9%
COc1ccccc1CN(C)C(=O)CN1C(=O)c2ccccc2C1=O	0.6%	4.4%	-10.9%	5.8%	-4.5%	21.9%
Cc1csc(SCC(=O)NCc2ccccc2)n1	-8.4%	8.8%	-1.3%	7.2%	1.4%	-10.4%
CCN(CC)S(=O)(=O)c1ccc(NC(=O)c2c(C)oc3ncnc(N4CCCCC4)c23)cc1	14.6µM*	x	-27.1%	x	-7.6%	20.6µM*
CCc1nc2ccc(C(=O)NCc3ccc4c(c3)OCO4)cn2c1N(CC)CCN(C)C	-1.5%	1.6%	-1.8%	8.0%	11.7%	-0.1%
CC[C@]1(C(=O)OC)[C@H]2C(=O)N(Cc3ccccc3)C(=O)[C@H]2[C@H]2CN=C(SCC(=O)c3ccccc3)N21	u	-5.8%	-37.9%	-3.3%	-25.6%	u
Cc1cc(-c2ccc(C(C)C)c(S(=O)(=O)N3CCC(C)CC3)c2)on1	18.4µM*	u	-31.5%	u	u	25.9µM*
Cc1ccccc1NC(=S)NCC(c1cccnc1)N(C)C (stereo not drawn)	5.0%	2.3%	8.1%	17.9%	-14.6%	6.8%
Cc1ccccc1OCc1nnc(SCc2cc(=O)c3ccccc3[nH]2)n1C	14.6µM*	x	-9.2%	x	u	13µM*
CC12CCC=CC1C(c1ccc3ccccc3c1Br)N(Cc1ccccc1)C2=O (stereo not drawn)	x	x	-24.0%	x	u	x
CCOC(=O)Cn1c(=O)n(C2CCCCC2)c2nc(-c3c(F)cccc3Cl)nc(C(N)=O)c21	x	x	-44.8%	x	u	x
Cc1ccc(CN(C)C(=O)C2CCN(C(=O)Nc3ccccc3)CC2)o1	-18.9%	6.4%	-5.1%	1.7%	5.3%	3.8%
Cc1ccc(-c2csc(N/N=C/c3ccco3)n2)cc1	u	-21.0%	-30.3%	-7.2%	-28.2%	u
Cc1ccc(N2C(=O)CC(Sc3cccs3)C2=O)cc1 (stereo not drawn)	5.8µM*	-0.7%	2.8%	4.4%	-10.9%	16.4µM*
O=C(CSc1nc2ccccc2nc1SCC(=O)N1CCOCC1)N1CCOCC1	-16.9%	0.0%	13.6%	-1.0%	-13.3%	-4.1%
CCC(COC)NCc1cn(-c2ccc(OC)cc2)nc1-c1cccc(F)c1 (stereo not drawn)	23.1µM*	u	-16.9%	u	-11.6%	16.4µM*
COc1ccc(-c2c(C#N)c(SCC(=O)Nc3cccc(Cl)c3)nc(C)c2C(=O)Nc2ccccc2)cc1OC	0.7%	x	1.0%	x	-19.4%	-0.4%
CC1CCCN(C(=O)Cn2nnc(-c3ccc(F)cc3)n2)C1 (stereo not drawn)	-20.5%	-4.3%	-1.2%	-0.4%	1.1%	-25.0%
CN(CCOc1ccc(Cl)cc1)C(=O)c1cccc(S(=O)(=O)N2CCN(c3ccccc3)CC2)c1	6.51µM*	-23.8%	-26.3%	-18.8%	u	14.6µM*
O=C(c1ccncc1)N1CCC2(CC1)CN(c1ccc(-c3ccccc3)cc1)C2	7.31µM*	x	x	x	x	u
Cc1ccc(C2(SCC(N)C(=O)O)c3ccccc3-c3ccccc32)cc1 (stereo not drawn)	-26.7%	19.2%	2.4%	15.6%	-5.7%	-13.2%
SMILES	TDP1 cell noCPT	HT1080 IDH1KD tx	HepG2 viability	HT1080NT lethal	TGFb inhibitor	DT40 TDP1 CPT
Cc1ccc([N+](=O)[O-])cc1S(=O)(=O)N1CCn2cccc2C1c1ccccc1 (stereo not drawn)	u	x	2.8%	x	-2.4%	20.6µM*
Cc1cccc2c1N(CCCOc1ccc(C(C)(C)C)cc1)C(=O)C2=O	18.4µM*	-24.8%	-93.6%	-29.8%	u	u
COc1ccc(OC)c(NC(=O)C(CC(=O)O)NCc2ccco2)c1 (stereo not drawn)	15.9%	0.0%	-0.3%	1.3%	-0.2%	-22.2%
CC(C)C[C@H]1COc2cc(N3CCC[C@H]3CO)ccc2S(=O)(=O)N1	-18.2%	26.2%	x	11.3%	x	-25.3%
C/C(=N/NC(=O)c1ccoc1C)c1ccc(N2CCOCC2)cc1	-16.6%	18.1%	-1.4%	29.9%	7.9%	-2.6%
Nn1c(SCC(=O)NC2CCCC2)nnc1C(F)(F)F	-10.6%	-1.3%	2.1%	1.0%	3.0%	-9.0%
O=C1C(Sc2ccccc2)=C[C@@]2(O)CC[C@@H](O)[C@]1(Sc1ccccc1)[C@H]2O	5.8µM*	u	x	u	x	5.17µM*
Cc1cc(O)ccc1N=Cc1c(C(F)(F)F)[nH][nH]c1=O	10.3µM*	-1.9%	-13.4%	-5.5%	u	23.1µM*
Cc1ccc(-c2nc3ccccc3[nH]2)s1	16.4µM*	u	-106.2%	u	0.2%	9.2µM*
CCOCCOC(=O)c1[nH]c2c(c1C)C(=O)CC(c1ccc(N(C)C)cc1)C2 (stereo not drawn)	u	u	25.0%	1.3%	8.6%	23.1µM*
CCCNC(=O)C1(C)CCCN(C(=O)c2cccc(C(F)(F)F)c2)C1 (stereo not drawn)	-20.3%	11.4%	-6.9%	u	u	-20.8%
Cc1ccc2nc(-c3cccnc3)cc(C(=O)Nc3ccc(F)cc3C)c2c1	u	9.4%	-6.1%	2.8%	6.1%	u
C=CCNc1nc(Cl)nc(NC2CCCCC2)n1	4.6%	-19.5%	-4.0%	-27.6%	-5.7%	6.7%
Cc1ccc(CN(Cc2ccco2)C(=O)c2ccccc2Br)o1	14.6µM*	x	-28.6%	x	-12.9%	11.6µM*
CC(=O)N1CCc2ccc(S(=O)(=O)N3CCc4ccccc43)cc21	5.17µM*	-14.5%	-23.5%	-10.6%	-23.6%	20.6µM*

Compound activity deposited in PubChem BioAssay by National Center for Advancing Translational Sciences (NCATS).
